About 79,000 compounds went through this panel and 15% of them were active in at least one assay; those are over-represented in the sample as a whole. The source made the active and inactive calls. Cut-off read from the data, not from the text of the source: active = growth inhibition above about 70%; inactive = the rest.
How the values were obtained:
[1] = NCI Yeast Anticancer Drug Screen. Data for the mec2-1 strain (AID 157); details: S. cerevisiae mec2-1 strain, hits give high values
Summary of the method: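 mec2-1 yeast strain, carrying an alteration in DNA damage repair or cell cycle control, was exposed to compounds; growth inhibition was measured relative to vehicle-treated controls.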

[2] = NCI Yeast Anticancer Drug Screen. Data for the rad14 strain (AID 159);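 note: 0% = growth of vehicle-treated control cultures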; details: S. cerevisiae rad14 strain growth inhibition, hits give high values
Summary of the method: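 Yeast cells carrying a defined DNA-repair defect were exposed to compounds, and growth inhibition was calculated relative to vehicle-treated control cultures.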

[3] = NCI Yeast Anticancer Drug Screen. Data for the sgs1 mgt1 strain (AID 161);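 note: 0% = growth of cultures given vehicle only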; details: S. cerevisiae sgs1 mgt1 strain, hits give high values
Summary of the method: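 This yeast growth screen uses a strain with defined DNA-repair lesions; compound-treated growth is compared with vehicle-treated growth.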

[4] = NCI Yeast Anticancer Drug Screen. Data for the CLN2oe strain (AID 163);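 note: 0% = growth of vehicle-only control cultures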; details: S. cerevisiae CLN2oe strain, hits give high values
Summary of the method: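 Yeast cells carrying a defined cell-cycle control alteration were exposed to test compounds. Growth inhibition was scored against vehicle-treated control cultures.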

[5] = NCI Yeast Anticancer Drug Screen. Data for the cln2 rad14 strain (AID 165);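 note: 0% = growth equal to vehicle treated cultures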; details: S. cerevisiae cln2 rad14 strain, hits give high values
Summary of the method: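 Yeast carrying cln2 and rad14 alterations (cell cycle control and DNA damage repair) were exposed to compounds. Growth inhibition was measured against vehicle-treated controls.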

[6] = NCI Yeast Anticancer Drug Screen. Data for the bub3 strain (AID 167); details: S. cerevisiae bub3 mutant strain, hits give high values
Summary of the method: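 Compounds were applied to a genetically altered yeast strain carrying a cell-cycle control defect. Growth inhibition was scored against vehicle-treated controls.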

[7] = NCI Yeast Anticancer Drug Screen. Data for the wt2 strain (AID 169);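 note: 0% = growth of vehicle-treated yeast cultures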; details: S. cerevisiae wt2 strain growth inhibition, hits give high values
Summary of the method: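 Yeast cells were exposed to test compounds, and growth inhibition was measured relative to vehicle-treated controls.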

[8] = NCI Yeast Anticancer Drug Screen. Data for the sgs1 strain (AID 173);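 note: 0% = growth of vehicle-only control cultures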; details: S. cerevisiae sgs1 mutant, hits give high values
Summary of the method: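 Yeast mutant strains carrying defined defects in DNA damage repair or cell cycle control were exposed to test compounds. Growth inhibition was scored against vehicle-treated controls.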

[9] = NCI Yeast Anticancer Drug Screen. Data for the mlh1 rad18 strain (AID 175); details: S. cerevisiae mlh1 rad18 strain growth inhibition, hits give high values
Summary of the method: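 Growth inhibition of the yeast strain was measured after compound exposure and expressed relative to vehicle-treated controls. The strain carries defined defects in DNA damage repair.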

[10] = NCI Yeast Anticancer Drug Screen. Data for the rad52 strain (AID 147);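 note: 0% = growth of vehicle-treated control cultures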; details: S. cerevisiae rad52 mutant growth inhibition, hits give high values
Summary of the method: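 Yeast strain carrying a DNA damage repair alteration was exposed to test compounds. Growth inhibition was measured relative to vehicle-treated controls.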

[11] = NCI Yeast Anticancer Drug Screen. Data for the wt1 strain (AID 149);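 note: 0% = growth of vehicle-treated wt1 cultures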; details: S. cerevisiae wt1 strain (SPY 50644) growth inhibition, hits give high values
Summary of the method: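 Yeast wt1 strain exposed to compounds; growth inhibition measured relative to vehicle-treated controls.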

[12] = NCI Yeast Anticancer Drug Screen. Data for the rad50EPP+ strain (AID 151);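 note: 0% = growth of vehicle-treated control cultures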; details: S. cerevisiae rad50 mutant strain, hits give high values
Summary of the method: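 Yeast strain carrying rad50 alteration (rad50EPP+) exposed to compounds; growth inhibition measured relative to vehicle-treated controls.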

[13] = NCI Yeast Anticancer Drug Screen. Data for the mgt1 strain (AID 153); details: S. cerevisiae mgt1 mutant growth inhibition, hits give high values
Summary of the method: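 Yeast mgt1 strain (DNA repair/cell-cycle alteration panel) exposed to compounds; growth inhibition measured relative to vehicle-treated controls.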

[14] = NCI Yeast Anticancer Drug Screen. Data for the rad50 strain (AID 155);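 note: 0% = growth of vehicle-only cultures of the same strain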; details: S. cerevisiae rad50 strain growth inhibition, hits give high values
Summary of the method: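 Yeast carrying a defined DNA repair defect were exposed to test compounds, and growth was compared with vehicle-treated controls to give percent inhibition.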

[15] = NCI Yeast Anticancer Drug Screen. Data for the mlh1 strain (AID 171);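 note: 0% = growth of vehicle-treated control cultures of the same strain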; details: S. cerevisiae mlh1 strain growth inhibition, hits give high values
Summary of the method: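 Yeast carrying a defined genetic alteration in DNA damage repair or cell cycle control were exposed to test compounds. Growth inhibition was measured relative to vehicle-treated controls.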

[16] = NCI Yeast Anticancer Drug Screen. Data for the rad18 strain (AID 177); details: S. cerevisiae rad18 mutant growth inhibition, hits give high values
Summary of the method: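 Yeast carrying a defined DNA damage repair alteration were exposed to compounds. Growth inhibition was expressed relative to vehicle-treated controls.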

[17] = at 5.0 µM (retest, dose inferred, filed as 0.5)
[18] = at 50.0 µM (retest, dose inferred, filed as 5.0)

Measured: growth inhibition

COc1ccc(O)c(/C=N\Nc2ccccc2)c1
inactive: [1]; [17] -52% | [1]; at 11.0 µM -5% | [1]; at 33.0 µM -5% | [1]; [18] -12% | [1]; at 100.0 µM -2% | [2]; at 1.2 µM 0% | [2]; at 3.7 µM -1% | [2]; at 11.0 µM 5% | [2]; at 33.0 µM 30% | [3]; [17] -64% | [3]; [18] -22% | [4]; at 1.2 µM -8% | [4]; at 3.7 µM -9% | [4]; at 11.0 µM -14% | [4]; at 33.0 µM -14% | [4]; at 100.0 µM 21% | [5]; [17] -61% | [5]; [18] -19% | [6]; at 1.2 µM -9% | [6]; at 3.7 µM -9% | [6]; [17] -73% | [6]; at 11.0 µM -9% | [6]; at 33.0 µM 6% | [6]; [18] -4% | [6]; at 100.0 µM 49% | [7]; at 1.2 µM 3% | [7]; at 3.7 µM 8% | [7]; at 11.0 µM 21% | [7]; at 33.0 µM 51% | [8]; at 1.2 µM -13% | [8]; at 3.7 µM -9% | [8]; at 11.0 µM 11% | [8]; at 33.0 µM 39% | [9]; [17] -132% | [9]; [18] 13%
active: [1]; at 50.0 µM 99.3% | [2]; at 100.0 µM 94% | [3]; at 50.0 µM 98.8% | [5]; at 50.0 µM 99% | [6]; at 50.0 µM 98.9% | [7]; at 100.0 µM 96% | [8]; at 100.0 µM 94% | [9]; at 50.0 µM 98.5%

CCCCCCCCCCC1CCC(=O)O1 (stereo unspecified)
inactive: [10]; at 1.2 µM -2% | [10]; at 3.7 µM -2% | [10]; at 11.0 µM -1% | [10]; at 33.0 µM 4% | [11]; at 1.2 µM -2% | [11]; at 3.7 µM -2% | [11]; at 11.0 µM -2% | [11]; at 33.0 µM 3% | [12]; at 1.2 µM -2% | [12]; at 3.7 µM 3% | [12]; at 11.0 µM 11% | [12]; at 33.0 µM 22% | [12]; at 100.0 µM 38% | [13]; at 1.2 µM -2% | [13]; at 3.7 µM -1% | [13]; at 11.0 µM 0% | [13]; at 33.0 µM 8% | [14]; at 1.2 µM -1% | [14]; at 3.7 µM -46% | [14]; [17] -2% | [14]; at 11.0 µM 16% | [14]; at 33.0 µM 12% | [14]; [18] 50% | [1]; at 1.2 µM -1% | [1]; at 3.7 µM -2% | [1]; [17] 5% | [1]; at 11.0 µM 0% | [1]; at 33.0 µM 8% | [1]; [18] 27% | [2]; at 1.2 µM 1% | [2]; at 3.7 µM 3% | [2]; at 11.0 µM 7% | [2]; at 33.0 µM 15% | [3]; [17] 6% | [3]; [18] 13% | [4]; at 1.2 µM 0% | [4]; at 3.7 µM 1% | [4]; at 11.0 µM 7% | [4]; at 33.0 µM 5% | [5]; [17] 2% | [5]; [18] 15% | [6]; at 1.2 µM -3% | [6]; at 3.7 µM 0% | [6]; [17] 3% | [6]; at 11.0 µM 0% | [6]; at 33.0 µM 0% | [6]; [18] 9% | [15]; at 1.2 µM -2% | [15]; at 3.7 µM 0% | [15]; at 11.0 µM 0% | [15]; at 33.0 µM 10% | [8]; at 1.2 µM -1% | [8]; at 3.7 µM 1% | [8]; at 11.0 µM 3% | [8]; at 33.0 µM 20% | [9]; [17] -3% | [9]; [18] 69% | [16]; at 1.2 µM -1% | [16]; at 3.7 µM 1% | [16]; at 11.0 µM -1% | [16]; at 33.0 µM 7%
active: [10]; at 100.0 µM 99% | [11]; at 100.0 µM 98% | [13]; at 100.0 µM 100% | [14]; at 50.0 µM 97.2% | [14]; at 100.0 µM 99% | [1]; at 50.0 µM 98.8% | [1]; at 100.0 µM 99% | [2]; at 100.0 µM 99% | [3]; at 50.0 µM 91.2% | [4]; at 100.0 µM 98% | [5]; at 50.0 µM 97.7% | [6]; at 50.0 µM 91.3% | [6]; at 100.0 µM 99% | [15]; at 100.0 µM 99% | [8]; at 100.0 µM 99% | [9]; at 50.0 µM 92.2% | [16]; at 100.0 µM 97%
